A selection: hits, their analogues and other compounds. The true share with any hit is near 8.7%.
Pf growth 96h – P. falciparum growth inhibition at 96 hour, primary screen for plastid delayed-death inhibitors; P. falciparum luciferase reporter growth, 96 h; Potency, µM (top dose mostly 28.7 µM), without a hit: at the top dose activity change, negative = inhibition, actives largely listed as inhibitors; actives 6.9% (n = 320,000); AID 504834
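Infected RBCs, 2% Hct / 0.05% parasitemia final; luciferase-reporter P. falciparum; cpd 96 h, 37 C, 5% CO2; luciferase detection reagent; luminescence.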
Pf growth 48h – P. falciparum growth inhibition at 48 hours (one generation); AID 504832; actives 5.9% (n = 310,000); P. falciparum luciferase growth in erythrocytes, 48 h; Potency, µM (doses to about 28.7 µM), for inactives: at the top dose activity change, negative = inhibition, hits mostly inhibitors
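Cell-based growth assay: transgenic P. falciparum expressing firefly luciferase, cultured in red cells within RPMI 1640 containing 0.5% w/v Albumax, 24 mM bicarbonate and gentamycin. A drop in luciferase activity indicates inhibition.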
VACV Venus inh – inhibitors of vaccinia virus (Venus reporter); Vaccinia virus Venus reporter expression, fluorescence; Potency, µM (series often up to 36.5 µM), for inactives: at the highest dose activity change, negative = inhibition, usual class: inhibitors; actives 0.46% (n = 330,000); calls by dose curve; tested in A549 cells; further: nearly all actives have a fitted effect of over 30% in size
AMA1 RON2 block – disrupts binding of P. falciparum AMA1 to RON2. AlphaScreen AMA1-biotinylated RON2 peptide binding. Potency, µM (top dose mostly 58.2 µM), for inactives: at the top dose activity change, negative = inhibition, hits mostly inhibitors. actives 0.2% (n = 360,000). AID 720542;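 further: 0% = vehicle wells and -100% = peptide control; nearly all actives have a fitted effect of over 45% in size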
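AMA1 (3D7) with his tag at 25 nM final met compounds first, then biotinylated RON2 peptide at 25 nM; detection used donor plus acceptor beads, 10 µg/mL apiece, read by AlphaScreen after 30 min at room temperature.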
VACV mCherry inh – vaccinia inhibition (mCherry reporter) | Vaccinia virus mCherry reporter infection, fluorescence | Potency, µM (top dose mostly 36.5 µM), for inactives: at the highest dose activity change, negative = inhibition, usual class: inhibitors | actives 0.63% (n = 310,000) | AID 720579; calls by dose curve; tested in A549 cells; further: nearly all actives have a fitted effect of over 35% in size
* = called active by the depositor; i = inactive; ? = inconclusive; nt = no result shown; [ ] = dose if it differs, or a comment. Unless noted, the call rests on the fitted dose curve; in most records, active means well fitted curve in the direction sought with a large enough effect; inconclusive means small, poorly fitted or top-dose-only effect, or another doubt; inactive means no such curve, though single readings can be large; an effect the other way counts as inactive or inconclusive. Unless noted, on the % scale 0 is the no-effect control and ±100 the full control effect; potency means the concentration at half of the fitted maximal effect.

SMILES | Pf growth 96h | Pf growth 48h | VACV Venus inh | AMA1 RON2 block | VACV mCherry inh
Oc1ccccc1N1CCN(c2ncnc3scc(-c4ccccc4)c23)CC1 | 5.22µM* | 5.86µM* | 12.1% | -15.7% | ?
Cc1c(C(=O)Nc2cc(S(=O)(=O)N3CCOCC3)ccc2N2CCOCC2)oc2ccccc12 | ? | 10.4µM* | nt | -6.6% | nt
N#CCSc1ccccc1NC(=O)COC(=O)Cc1c[nH]c2ccccc12 | 6.57µM* | 10.4µM* | nt | -1.8% | nt
COC(=O)c1ccc(NC(=O)C(=O)N2CCN(C(=S)Nc3ccc(C)cc3)CC2)cc1 | 0.37µM* | -18.9% | -19.9% | -3.5% | -3.2%
CCN1CCN(C(c2cccnc2)c2c(NC(=O)c3ccco3)sc(C)c2C)CC1 (centres undefined) | 4.65µM* | 4.15µM* | nt | -6.7% | nt
Cn1c(SCC(=O)N2c3ccccc3Sc3ccccc32)nc2ccccc21 | ? | ? | -11.0% | 2.3% | -20.7%
COc1cccc(CNC(=O)C2CCN(S(=O)(=O)c3cn(C)cn3)CC2)c1 | nt | nt | -9.4% | nt | -10.8%
CCc1ccc(NC(=O)N(Cc2cn(CC)c3ccccc23)C2CCCCC2)cc1 | nt | nt | -17.4% | nt | -21.5%
CCOc1ccc(NS(=O)(=O)c2ccc3c4c(cccc24)C(=O)N3)cc1 | nt | nt | -4.0% | nt | -19.6%
COc1cc(/C=N/NC(=O)CC23CC4CC(CC(C4)C2)C3)cc(Br)c1OCC(=O)N(C)C | ? | 13.1µM* | ? | -10.2% | i
Cc1ccc(Cn2ccc(NC(=O)c3cc(-c4ccc(Cl)cc4)on3)n2)cc1 | 14.2% | 68.6% | nt | 3.7% | nt
Cn1c(N)c(C(=O)COC(=O)C2(c3cccc(F)c3)CCCC2)c(=O)n(C)c1=O | 13.1µM* | 7.38µM* | -12.0% | -10.8% | i
Cc1c(F)cccc1NS(=O)(=O)c1cccs1 | nt | nt | -16.8% | nt | -4.8%
CCN1CCN(C(c2cccs2)C(C)NC(=O)c2ccccc2)CC1 (centres undefined) | 7.9% | -9.2% | 2.8% | 3.8% | -13.6%
CCN1CCN(C(c2ccccn2)c2c(NC(=O)c3ccccc3)sc(C)c2C)CC1 (centres undefined) | 13.1µM* | ? | -20.3% | 0.9% | ?
CCCCCOc1ccc(Br)cc1/C(C)=N/NC1=NCCN1 | ? | 5.22µM* | 12.6µM* | 58.8% | ?
CCCCCCn1c(N)c(C(=O)NCCN2CCOCC2)c2nc3ccccc3nc21 | ? | 9.28µM* | ? | 17.9% | nt
CC(C)(C)OC(=O)NCCCC[C@H](NC(=O)c1nc[nH]c1C(=O)NCC(=O)OCc1ccccc1)C(=O)OC(C)(C)C | 0.1% | ? | ? | 168.7% | -18.8%
COc1ccc(CCn2c3c(c(=O)[nH]c2=O)C(NC(=O)c2ccccc2)(C(F)(F)F)C(=O)N3)cc1OC (centres undefined) | nt | nt | 4.4% | nt | -4.6%
O=C(c1ccc([N+](=O)[O-])cc1[N+](=O)[O-])N1CCCC1 | 86.2% | -29.0% | -4.3% | -18.4% | -25.0%
O=C(CCCCCBr)N1CCC(CC2CC(c3ccc(Cl)cc3)=NO2)(C(=O)NCC2CCCCC2)CC1 (centres undefined) | 3.29µM* | ? | -20.8% | 9.1% | -10.1%
Cc1ccc2c(CC(=O)N3CCc4ccccc43)coc2c1 | -11.0% | 81.3% | -10.3% | 4.6% | -10.7%
O=C(CN(CCN1CCOCC1)C(=O)Cn1nnc(-c2ccc(F)cc2)n1)NC1CCCCC1 | 6.57µM* | nt | nt | 5.7% | nt
CCc1cccc(NC(=O)CSc2nnc(-c3cc4occc4n3C)n2-c2ccccc2C)c1 | nt | nt | -26.1% | nt | -24.6%
CCOC(=O)c1ccccc1NC(=S)N1CCCCC1 | 9.28µM* | 0.0% | -0.1% | -10.2% | -6.5%
SMILES | Pf growth 96h | Pf growth 48h | VACV Venus inh | AMA1 RON2 block | VACV mCherry inh
COc1cc2c(cc1NC(=O)C(C)N1CCN(S(=O)(=O)c3ccccc3[N+](=O)[O-])CC1)oc1ccccc12 (centres undefined) | 5.86µM* | nt | nt | 10.5% | nt
CC(=O)c1cccc(NC(=O)NCc2ccc3c(c2)OCO3)c1 | 3.7µM* | 1.3% | nt | -5.2% | nt
CC(C)OC(=O)c1cn(-c2ccccc2)nc1-c1ccco1 | -3.5% | 10.4µM* | -3.5% | 2.2% | -19.5%
COc1cc(=O)n2c(c1C(=O)NCc1ccco1)CCN(C(=O)c1ccc(C)c(C)c1)CC2 | nt | nt | -10.0% | nt | -22.1%
CCN(CC)CCN(Cc1cc2cc(C)cc(C)c2[nH]c1=O)C(=S)NCc1ccco1 | 7.1% | ? | -24.5% | -6.3% | -20.1%
CN(C)c1ccc(NC(=O)N2CCOCC2)cc1 | ? | 6.57µM* | -6.4% | -6.3% | -9.6%
CCOc1ccc2[nH]c3c(NCCO)ncnc3c2c1 | 11.7% | 10.7% | nt | -7.8% | nt
O=C(OCC(=O)N1CCc2ccccc2C1)c1cccs1 | -6.9% | 1.47µM* | -11.1% | -0.2% | -3.3%
CCN1CCN(C(=O)c2ccc3c(c2)N(Cc2ccc(F)cc2)C(=O)c2ccccc2S3(=O)=O)CC1 | nt | nt | -12.3% | nt | -17.2%
O=C(NC1CCCCC1)c1ccc([N+](=O)[O-])o1 | -9.7% | 10.4µM* | ? | 9.8% | ?
COC(=O)CCCCCn1c(-c2ccccc2)cn2c3c(=O)n(C)c(=O)n(C)c3nc12 | nt | nt | -2.6% | nt | -10.9%
CC1(C)Cc2c(c(N3CCOCC3)nc3sc(-c4ccc(C(=O)O)o4)c(N)c23)CO1 | 99.8% | 11.7µM* | 8.5% | -5.5% | nt
CCn1nc(C(=O)Nc2nc(-c3ccccn3)cs2)c2ccccc2c1=O | 2.62µM* | 2.33µM* | nt | 103.8% | nt
CCn1c(=N)c(C(=O)NCC2CCCO2)cc2c(=O)n3cc(C)ccc3nc21 (centres undefined) | nt | nt | -4.8% | nt | -1.7%
CN(CC(=O)N1CCN(Cc2ccccc2)CC1)S(=O)(=O)c1ccc(F)cc1 | 11.7µM* | 3.6% | -10.6% | 4.4% | -20.7%
CC(C)N(CCCNC(=O)C1CCN(C(=O)c2cc3sccc3n2C)CC1)Cc1ccccc1 | 11.7µM* | ? | nt | 8.0% | nt
COc1cccc(N2CC(NC(=O)c3cccs3)CC2=O)c1 (centres undefined) | nt | nt | -4.7%[7.34 µM] | nt | -9.8%[7.34 µM]
CC(C)c1ccc(S(=O)(=O)c2cn(CC(=O)Nc3ccc(F)cc3)c3ccccc3c2=O)cc1 | nt | nt | -21.9% | nt | -17.1%

Source: PubChem (National Center for Advancing Translational Sciences (NCATS))
